Rows were chosen to be rich in hits. Some 11% of all compounds tested hit in one or more screens of this group.
hNpr1 antagonist = blocks ANP-stimulated signaling of human Npr1 receptor; P16066; HEK293 hNpr1 GloSensor cGMP, ANP-stimulated luminescence; Potency, µM (titrated, usually from 46.3 µM), for inactives: at the highest dose activity change, negative = inhibition, actives largely listed as inhibitors; hit rate 1.6% among 76,000; AID 1347048; calls by dose curve; further: nearly all actives have a fitted effect of over 60% in size
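HEK293 cells stably expressing human Npr1 and cGMP GloSensor pGS-40F, loaded 2 h with 2% GloSensor reagent, given compound 30 min at room temperature. Luminescence read before and 20 min after 0.1 nM hNppA.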
HEK293 tox = HEK 293 cell cytotoxicity; HEK 293 viability, ATP luminescence (CellTiter-Glo), 48-72 h; Potency, µM (series often up to 115 µM), for the others: at the top dose activity change, negative = cytotoxicity, usual class: inhibitors; hit rate 6.6% among 94,000; AID 1345083; further: nearly all actives have a fitted effect of over 60% in size
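HEK 293 cells at 250 cells/well were exposed to compounds by pintool transfer for 48 or 72 hr at 37 degree Celsius, 5% CO2. Viability was read as ATP-coupled luminescence with CellTiter-Glo after 10 min at room temperature.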
NIH3T3 tox = NIH 3T3 cell cytotoxicity | NIH 3T3 viability, CellTiter-Glo ATP luminescence, 48-72 h | Potency, µM (top dose mostly 96.7 µM), inactives show at the highest dose activity change, negative = cytotoxicity, most hits filed as inhibitors | hit rate 4.3% among 94,000 | AID 1345082; further: nearly all actives have a fitted effect of over 55% in size
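NIH 3T3 cells at 400 cells/well received 23 nL of compound by pintool and were incubated 48 or 72 h at 37 °C. Viability was read as ATP-coupled CellTiter-Glo luminescence.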
Luciferase inh = inhibitors of firefly (Photinus pyralis) luciferase | Potency, µM (highest dose often 115 µM), actives largely listed as inhibitors | hit rate 2.5% among 76,000 | purified P. pyralis luciferase, luminescence, biochemical; further: nearly all actives have a fitted effect of over 65% in size
Target sequence (P08659 whole entry, looked up): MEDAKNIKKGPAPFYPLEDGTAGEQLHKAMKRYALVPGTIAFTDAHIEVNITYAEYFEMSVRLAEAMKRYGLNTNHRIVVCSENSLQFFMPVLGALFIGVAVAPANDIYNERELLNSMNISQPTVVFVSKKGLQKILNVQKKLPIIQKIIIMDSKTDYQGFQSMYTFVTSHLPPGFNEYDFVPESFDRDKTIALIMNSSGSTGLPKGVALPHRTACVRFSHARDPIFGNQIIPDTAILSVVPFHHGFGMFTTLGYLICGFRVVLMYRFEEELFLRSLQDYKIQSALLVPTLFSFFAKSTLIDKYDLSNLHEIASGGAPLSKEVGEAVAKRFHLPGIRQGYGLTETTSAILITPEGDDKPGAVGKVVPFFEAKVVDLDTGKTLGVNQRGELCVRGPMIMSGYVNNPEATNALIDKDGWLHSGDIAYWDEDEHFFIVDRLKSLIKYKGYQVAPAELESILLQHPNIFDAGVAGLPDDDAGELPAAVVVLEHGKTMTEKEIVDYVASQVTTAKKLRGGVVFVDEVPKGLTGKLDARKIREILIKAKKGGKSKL
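Biochemical qHTS: compound (6-point titration) added to 10uM D-luciferin plus 10uM ATP in Tris acetate pH 7.5 buffer with Mg, Tween-20 and BSA, then purified enzyme at 10nM; light output imaged.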
An asterisk follows results filed as active; i = inactive; ? = inconclusive; nt = not tested or not shown; [ ] = remark or other dose. Unless noted, the call rests on the fitted dose curve; in most records, active means well fitted curve in the direction sought with a large enough effect; inconclusive means small, poorly fitted or top-dose-only effect, or another doubt; inactive means no such curve, though single readings can be large; an effect the other way counts as inactive or inconclusive. On the % scale 0 is the no-effect control and ±100 the full control effect; potency means the concentration at half of the fitted maximal effect.

SMILES	hNpr1 antagonist	HEK293 tox	NIH3T3 tox	Luciferase inh
C=CCN1Cc2cc(F)ccc2N(CC(O)COc2ccccc2)CCC1=O (stereo not given)	nt	44.7µM*	?	nt
O=C(C1CCCN1C(=O)c1ccccc1)N1CCC(c2nc3ccncc3[nH]2)CC1 (stereo not given)	nt	0.0%	-13.8%	nt
CN(C)CCCC(=O)N1Cc2ccccc2CC2(CCN(CC3CCOCC3)CC2)C1	nt	-1.1%	0.4%	nt
CN1CCN(c2cc(=O)c3ccnc(-c4ccc(CO)cc4)c3o2)CC1	5.1%[70.6 µM]	i	?	i
COc1ccccc1-c1ccc(CN2CCCCC2C(=O)NCc2ccccc2F)cc1 (stereo not given)	nt	39.8µM*	?	nt
Cc1cc(=O)n(CC(=O)N2CCN(c3ccc(F)cc3)CC2)c(-c2ccc(F)cc2)n1	4.4%	11.4%	i	i
O=C(C1CCN(C(=O)C2CCCC2)C1)N1CCC(c2nc3ncccc3[nH]2)CC1 (stereo not given)	nt	-1.2%	-7.4%	nt
O=C(Nc1cccc(Br)c1)N1CCC2(CC1)SCC(=O)N2Cc1ccccc1	-9.0%	50.1µM*	15.8µM*	i
Cc1noc2c(NCCc3ccccn3)cc(-c3ccccn3)nc12	1.0%[70.6 µM]	56.2µM*	?	i
Cc1ccc([S+](=O)([O-])N2CCN(C(=O)c3nc4cccnc4n(Cc4ccccc4)c3=O)CC2)cc1	nt	-13.3%	-11.5%	nt
O=C(CN1CCOCC1)N1C[C@@H](COCC2CC2)[C@H](c2ccccn2)C1	-0.9%	-3.0%	4.2%	i
Cc1cccc(-c2cccc(CN3CCC(NC(=O)Cc4cccc(Cl)c4)CC3)c2)c1	nt	20µM*	14.1µM*	nt
COc1ccc(Cl)cc1N1C(=O)[C@@H]2C[C@@H](NC(=O)Cc3cccs3)CCN2C1=O	2.7%[70.6 µM]	i	?	i
C=CCCOC(=O)N1CCC(=O)N(CC=C)C[C@H]2COc3ccccc3[C@H]21	nt	-7.6%	?	nt
COc1ccc(-c2nc(C(C)C)nc3c2CCN(C(=O)c2cccc(OC)c2)CC3)cc1	2.4%	?	?	i
OC[C@@H]1CN(Cc2cccc3[nH]ccc23)C[C@H]1c1ccncc1	-0.9%	-16.9%	-8.9%	i
CC1(c2cccnc2)N(Cc2ccccc2)C(=O)OC12CCN(C(=O)c1cnccn1)CC2 (stereo not given)	-9.0%	-15.4%	28.2µM*	i
Cc1ccc(OCc2nc(C3CCN(C(=O)NCc4ccccc4)C3)no2)cc1 (stereo not given)	nt	44.7µM*	?	nt
CN1C(=O)C2(CCN(Cc3ccsc3)C2)c2ccccc21 (stereo not given)	0.0%[70.6 µM]	?	?	i
O=C(NCc1nc(-c2cccc(F)c2)c(-c2ccccn2)[nH]1)N1CCCC1	5.1%	50.1µM*	?	i
Cc1ccc(C(=O)NCCn2ccn3nc(-c4ccc(C)c(C)c4)cc3c2=O)cc1	-0.4%	-2.3%	-9.1%	i
COCc1ccc2c(c1)c(OC(C)(C)C(=O)Nc1ccccn1)nn2Cc1cccc(OC)c1	2.8%	?	?	i
COc1ccccc1C(=O)N1CCCC2(C1)C(=NC1CCCCC1)NC(=O)N2c1cc(F)cc(F)c1 (stereo not given)	nt	-2.1%	?	nt
c1ccc(Nc2cnc3ccc(N4CCOCC4)nn23)cc1	-16.8%[70.6 µM]	112µM*	?	i
N#Cc1ccc(C(=O)N2CCCN(Cc3ccncc3)C(c3ccccc3)CC(=O)NCC2)cc1 (stereo not given)	-4.7%	-11.6%	-10.5%	i
SMILES	hNpr1 antagonist	HEK293 tox	NIH3T3 tox	Luciferase inh
CS(=O)(=O)c1ccc(OCC2(CNCc3cccc(C(F)(F)F)c3)C[C@@H](O)[C@@H](O)C2)cc1 (stereo not given in full)	-3.9%	79.4µM*	?	i
Cc1ccc(-c2cccc(CN3CCCC(NC(=O)c4c(C)noc4C)C3)c2)cc1Cl (stereo not given)	nt	22.4µM*	?	nt
Cc1ccc(CN2CC(C(=O)NCCc3ccncc3)C3(CCOCC3)C2)s1 (stereo not given)	-0.1%	-12.0%	-7.2%	i
Cc1ccc(-c2noc([C@@H]3C[C@@H](O)CN3Cc3ncc[nH]3)n2)cc1F	-10.5%[70.6 µM]	?	?	25.1µM*
C#Cc1cccc(C(=O)N2CCC(Cc3ccc(Cl)cc3)(C(=O)OCC)CC2)c1	-4.7%	?	20µM*	i
Cc1ccc(C(=O)N2CCC3(CCC(=O)N(CC4CC4)CC3)CC2)cc1F	-13.1%	?	?	i
Cc1nn(-c2ccccc2)c2c1C(C(C)C)N(C1CCN(C(=O)c3ccc(Cl)cc3)CC1)C2=O (stereo not given)	nt	25.1µM*	?	nt
CCN(Cc1cccnc1)C(=O)c1cc(-c2cnn(CC)c2)nc2cc(C)ccc12	-3.6%	-18.7%	6.31µM*	?
Cc1cnc(CC2CCN(C(=O)C(C)c3ccccc3)CC2)n1Cc1ccc(F)cc1 (stereo not given)	-3.0%	35.5µM*	?	i
CN1CCC(N[C@H]2C[C@@H](Cc3cc(-c4ccccc4)on3)C2(C)C)CC1	-4.1%[70.6 µM]	8.91µM*	8.91µM*	i
O=C(c1cccc(Cl)c1)N1CCC(C(=O)N2CCC(c3nc4ncccc4[nH]3)CC2)C1 (stereo not given)	nt	3.7%	-8.2%	nt
O=C(Nc1ccc2c(c1)OCCO2)N1CCC(Cc2nc(-c3cccnc3)n[nH]2)C1 (stereo not given)	-0.6%	-25.3%	-1.9%	i
COCCc1noc(-c2nc(-c3ccc4c(c3)OCO4)no2)n1	-17.1%	?	-4.3%	17.8µM*
COC(=O)[C@@H]1Cc2c([nH]c3ccccc23)[C@H]2C[C@@H](NCCCn3ccnc3)C[C@@H](c3ccccc3)N21	-2.3%	?	20µM*	i
Cc1ccc(Nc2ccnc(N3CCC(NC(=O)C4CC4)CC3)n2)cc1	nt	44.7µM*	?	nt
COc1ccc(-c2cc3c(=O)n(CCNC(=O)c4cccc5[nH]ccc45)ccn3n2)cc1	-22.2%	31.6µM*	?	6.31µM*
CC(=O)NC1CC(c2cc(NCCCOC3CCN(C)CC3)ncn2)C1 (stereo not given)	0.0%	-4.8%	-16.4%	i
O=C(c1nc2cccnc2n(Cc2ccccc2)c1=O)N1CCN([S+](=O)([O-])c2cccs2)CC1	nt	?	-25.6%	nt
COc1ccc(S(=O)(=O)N[C@H]2C[C@@H](c3nc(Cc4ccccc4)no3)N(C)C2)cc1	-5.8%[70.6 µM]	?	-22.1%[174 µM]	i
Cc1cc(NC(=O)CN2C(=O)NC(c3ccc(Cl)cc3)C3=C2COC3=O)no1 (stereo not given)	-0.7%	-28.1%	?	i
O=C1Cc2c(-c3ccccc3Cl)n[nH]c2CN1Cc1ccccc1F	-7.5%[70.6 µM]	?	?	i
Cc1ccc(C(=O)NC2CCN(Cc3ccc(-c4ccsc4)cc3)C2)cc1 (stereo not given)	nt	-14.8%	-13.5%	nt
CC(C)CCN1CCc2c(sc3ncnc(N4CCOCC4)c23)C1	-1.2%	?	?	i
CN(C)C(=O)C1CN(C(=O)Cc2cccc(Cl)c2)CC12CCOCC2 (stereo not given)	3.5%	-6.4%	-0.5%	i
Cc1cccc(-c2cccc(CN3CCC(NC(=O)c4cccc(Cl)c4)CC3)c2)c1	nt	28.2µM*	20µM*	nt
Cc1ccc(-c2cc3c(=O)n(CCNC(=O)Cc4c[nH]c5ccccc45)ccn3n2)c(C)c1	?	39.8µM*	-27.3%	?

Compound activity as filed in PubChem.
